Reference: PubChem BioAssay (NCI)
Compounds without any hit were thinned out: in the full panel of roughly 79,000, 15% have a hit. Cut-off read from the data, not from the text of the source: active = growth inhibition above about 70%; inactive = the rest.

Assays:
[1] = NCI Yeast Anticancer Drug Screen. Data for the rad50 strain (AID 155);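 note: 0% = growth of vehicle-only cultures of the same strain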; details: S. cerevisiae rad50 strain growth inhibition; at 50.0 µM; stronger effect = higher value
How it was run: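 A DNA repair-deficient yeast mutant serves as the test organism; compound-induced growth inhibition is calculated against vehicle-treated cells.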

[2] = NCI Yeast Anticancer Drug Screen. Data for the mec2-1 strain (AID 157); details: S. cerevisiae mec2-1 strain, at 50.0 µM, stronger effect = higher value
How it was run: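 mec2-1 yeast strain, carrying an alteration in DNA damage repair or cell cycle control, was exposed to compounds; growth inhibition was measured relative to vehicle-treated controls.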

[3] = NCI Yeast Anticancer Drug Screen. Data for the sgs1 mgt1 strain (AID 161);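 note: 0% = growth of cultures given vehicle only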; details: S. cerevisiae sgs1 mgt1 strain, at 50.0 µM, stronger effect = higher value
How it was run: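 Yeast cells carrying a defined DNA-repair defect were exposed to test compounds. Growth inhibition was measured relative to vehicle-treated controls.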

[4] = NCI Yeast Anticancer Drug Screen. Data for the cln2 rad14 strain (AID 165);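 note: 0% = growth equal to vehicle treated cultures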; details: S. cerevisiae cln2 rad14 strain, at 50.0 µM, stronger effect = higher value
How it was run: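 Yeast carrying cln2 and rad14 alterations (cell cycle control and DNA damage repair) were exposed to compounds. Growth inhibition was measured against vehicle-treated controls.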

[5] = NCI Yeast Anticancer Drug Screen. Data for the bub3 strain (AID 167); details: S. cerevisiae bub3 mutant strain, at 50.0 µM, stronger effect = higher value
How it was run: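 Inhibition values come from growth of compound-treated mutant yeast normalised to vehicle-treated controls.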

[6] = NCI Yeast Anticancer Drug Screen. Data for the mlh1 rad18 strain (AID 175); details: S. cerevisiae mlh1 rad18 strain growth inhibition; at 50.0 µM; stronger effect = higher value
How it was run: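 Growth inhibition of the yeast strain was measured after compound exposure and expressed relative to vehicle-treated controls. The strain carries defined defects in DNA damage repair.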

Measured: growth inhibition

COc1cc(C2=N/C(=C\c3cc(Cl)cc(Cl)c3O)C(=O)O2)cc(OC)c1OC
inactive: [1] -33.7% | [2] -23.6% | [3] 2.85% | [4] -12.6% | [5] -2.9% | [6] -2.8%

COCC(C)OC(=O)c1ccccc1 (stereo not given)
inactive: [1] 23.8% | [2] -0.8% | [3] -9.9% | [4] -23.4% | [5] -14.9% | [6] 31.9%

COC(=O)c1cc(CC2Cc3cc4c(cc3C2)CCC4)cc2c1CCC2
inactive: [1] -16.7% | [2] -8.85% | [3] -29.1% | [4] 15.3% | [5] 0.7% | [6] -1.25%

CC(C)(C)OC(=O)N1CCCC1C(=O)Oc1ccc([N+](=O)[O-])cc1 (stereo not given)
inactive: [1] 31.6% | [2] 19.4% | [3] 11.4% | [4] 3.55% | [5] 6.25% | [6] 58.5%

O=C(Nc1ccc(Cl)cc1)OCCSc1nc2ccccc2s1
inactive: [1] -6.05% | [2] -30.1% | [3] 21.5% | [4] 9.35% | [5] 4.55% | [6] -3.9%

O=C1c2ccccc2C(=O)c2c1ccc1c2N=C(c2ccc(F)cc2)CC(c2ccc(Cl)c(Cl)c2)N1 (stereo not given)
inactive: [1] 58% | [2] 20.1% | [3] 5% | [4] -14.7% | [5] 7.65% | [6] 43.6%

CCOC(=O)CCCCCCCCCCCCC1C=CCC1 (stereo not given)
inactive: [1] -19.1% | [2] -41.4% | [3] -3.45% | [4] -28.6% | [5] -49.1% | [6] -21.3%

COC(=O)C(CS)NC(=O)CNC(=O)CNC(=O)C(CCCCNC(=O)OCc1ccccc1)NC(=O)CNC(=O)C(CSC(c1ccccc1)(c1ccccc1)c1ccccc1)NC(=O)OCc1ccccc1 (stereo not given)
inactive: [1] -16.2% | [2] 2.75% | [3] -10.7% | [4] -17.2% | [5] -25.2% | [6] 0.2%

O=c1oc2ccccc2[n+]([O-])c1-c1ccccc1
inactive: [1] -9.9% | [2] -10.8% | [3] -9.35% | [4] 16.9% | [5] -18.8% | [6] -17.9%

Cc1nnc(CC#N)n1NC(=O)CC#N
inactive: [1] 3.95% | [2] -3.15% | [3] -2.7% | [4] -18% | [5] 8.65% | [6] 9.95%

Cc1cc(=O)[nH]c(/N=C(\N)Nc2ccc(Br)c(C(F)(F)F)c2)n1
inactive: [1] 10.1% | [2] 2.85% | [3] -3.8% | [4] 6.55% | [5] -1.5% | [6] 2.9%

O=CCS
inactive: [1] -0.2% | [2] 4.85% | [3] -5.6% | [4] -38% | [5] -31.2% | [6] 7.15%

O=C(NC(c1ccccc1)C(Cl)(Cl)c1ccccc1)c1ccccc1 (stereo not given)
inactive: [1] 21.8% | [2] -7.5% | [3] 6.4% | [4] -0.2% | [5] 22.9% | [6] 23.3%

COC(=O)c1ccccc1OC(C)=O
inactive: [1] 9.8% | [2] 11.4% | [3] -0.4% | [4] 13.8% | [5] 1.5% | [6] -10.7%

CC(=O)Nc1ccc(S(=O)(=O)N/N=C(\C)c2csc3ccccc23)cc1
inactive: [1] -2.7% | [2] -5.25% | [3] -19.9% | [4] -16.1% | [5] -4.05% | [6] 0.15%

CN(C)c1ccc2c(c1[N+](=O)[O-])Cc1ccccc1-2
inactive: [1] 18.3% | [2] 3.3% | [3] 6.75% | [4] 14.6% | [5] 32.2% | [6] 6.05%

CCN(CC)CC(=O)Nc1c(C(N)=O)nnn1Cc1cc(Cl)c(C(=O)c2ccc(Cl)cc2)c(Cl)c1
inactive: [1] 41.8% | [2] -14.5% | [3] 5.15% | [4] 7.95% | [5] 15.9% | [6] -36.1%

CC(=O)c1cc2c(Br)cccc2oc1=O
inactive: [1] -38% | [2] -42.4% | [3] -32.5% | [4] -3.3% | [5] -42.9% | [6] -36.2%

COc1ccc(C2ON(c3ccccc3)CC=C2C)cc1 (stereo not given)
inactive: [1] 36% | [2] -3.2% | [3] 5.55% | [4] 13.1% | [5] 19.4% | [6] 13.1%

CN(C)CCCNc1ccc([N+](=O)[O-])c2nc3ccccc3c(N)c12
inactive: [1] -2.1% | [2] -64.7% | [3] 6.45% | [4] -0.5% | [5] -11.4% | [6] 65.6%
